hiPSC survival = hiPSC single-cell survival enhancement; ATPlite luminescence; 100% = ROCK inhibitor wells, 0% = DMSO; survival enhancement, % at 20 µM; hit rate 0.044% among 360,000; AID 602274; in the data active means survival enhancement above about 18%;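 further: cells exposed to compounds for 16 hours before the ATP read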
beta cell repl = MIN6 beta-cell proliferation induction; hit rate 0.29% among 330,000; AID 2380; MIN6 cells proliferation, ATPlite luminescence, 48 h; cells starved in 0.2% serum; 100% = growth in 10% serum; proliferation, % at 10 µM;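 active means compounds whose signal lies at least 3.5 SD above the mean of all wells on their plate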
TAG inh = inhibitors of triacylglycerol accumulation; H9c2 cells, Nile Red lipid (TAG) fluorescence; cells loaded with 200 µM oleic acid; inhibition, % at 12.5 µM; hit rate 0.66% among 230,000; AID 651582;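 active means pattern-corrected inhibition of lipid staining of at least 50% with the nuclear-stain viability signal not falling by more than 50%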
Large screens that a line does not name were inactive. Compounds with a hit are over-represented: about 0.71% of the library has one in this group of screens.

COc1ccc2nc(Cl)c(C=O)c(N3CCOCC3)c2c1	none (no result: beta cell repl)
O=C(CCC1CCCC1)Nc1cc(Cl)ccc1N1CCOCC1	none
CCOC(=O)C1=C[C@@H](C(C)(C)C)N(S(=O)(=O)c2ccccc2C)[C@H]1c1ccc(Cl)cc1	none (no result: beta cell repl, TAG inh)
COc1cc(C(=O)NC2CCN(C)CC2)ccc1Nc1ncc2c(n1)N(C1CCCC1)CCC(=O)N2C(C)C	TAG inh 58 (no result: beta cell repl)
Cc1ccc(S(=O)(=O)N(C)C[C@@H]2OCc3ccccc3-c3c(n(C)c4ccccc34)C(=O)N([C@H](C)CO)C[C@@H]2C)cc1	none (no result: beta cell repl)
Cc1c(C(=O)NCc2cccc(C(F)(F)F)c2)sc(=O)n1Cc1cccc(F)c1	none (no result: beta cell repl)
COc1cc(C(=O)OCC(=O)NCC2CCCCC2)ccc1OCC(C)C	none
Cc1ccc(C(=O)OCc2cc(=O)n3ccsc3n2)s1	hiPSC survival 18
C[C@@H]1CN([C@H](C)CO)C(=O)CCCn2nncc2CO[C@@H]1CN(C)S(=O)(=O)c1ccc2ccccc2c1	none (no result: beta cell repl)
CN(Cc1ccccc1)C(=O)[C@@H]1CCCN1	none (no result: beta cell repl, TAG inh)
CCN(CC)CCNc1nc2c(c(=O)[nH]c(=O)n2C)n1CC(O)COc1ccc(Cl)cc1Cl (stereo unspecified)	none (no result: TAG inh)
O=C(COc1ccc(/C=N/NC(=O)c2ccccc2)cc1)Nc1ccc([N+](=O)[O-])cc1	none
CCOc1ccc(OCc2ccc(C(=O)NN=Cc3ccc[nH]3)cc2)cc1	TAG inh 60
CCOC(=O)Cc1c(-c2cccc(Br)c2)nc2c3ccccc3ccn12	none (no result: beta cell repl, TAG inh)
CCC(=O)N1CCC(C)(C(=O)NCc2ccc(F)cc2)C1 (stereo unspecified)	none (no result: beta cell repl)
Cc1ccc2c(c1)c1c3n2CCCNC3CCC1 (stereo unspecified)	none
CN(Cc1ccccc1)C(=O)[C@@H]1CCCN1C(=O)[C@@H]1CCCN1C(=O)c1cccc(Cl)c1	none (no result: beta cell repl, TAG inh)
C=CCNc1ncnc2c1ncn2[C@H]1CN(Cc2cccc3ccccc23)C[C@@H](CO)O1	none (no result: beta cell repl)
c1cc2c(cc1C1CCCCC1)c1c3n2CCCNC3CCC1 (stereo unspecified)	TAG inh 77
CCOc1ccc(CCNC(=O)C2CCCN(S(=O)(=O)N3CCCCC3)C2)cc1OCC (stereo unspecified)	none (no result: beta cell repl, TAG inh)
COc1ccccc1-c1sc2cc3c(cc2c1-c1ccc(OCCN2CCCCC2)cc1)OCO3	TAG inh 63
O=C(NC1CCCc2c1cnn2-c1ccccc1F)c1ccncc1 (stereo unspecified)	none (no result: beta cell repl)
CN(C)c1ccc(/C=C/c2ccc3c4ccccc4ccc3[n+]2-c2ccccc2)cc1	TAG inh 67 (no result: beta cell repl)
CN(c1ncnc(N)c1[N+](=O)[O-])C1CCS(=O)(=O)C1 (stereo unspecified)	none
NC(Cc1ccc(F)cc1)c1csc(Nc2ccc(C(=O)c3ccccc3)cc2)n1 (stereo unspecified)	none (no result: beta cell repl)
CCOC(=O)c1oc2ccccc2c1NC(=O)COc1ccc(F)cc1	beta cell repl 9.7 (no result: TAG inh)
C#CCOCCOCCOCCNc1nc(N2CCN(C(=O)CCCCCCCCCCNC(=O)[C@H](CCCCN)n3cc(C)nn3)CC2)nc(N2CCN(C(=O)CCCCCCCCCCNC(=O)[C@@H]([C@H](C)CC)n3cc(CCCCCN)nn3)CC2)n1	TAG inh 75
Cn1c(/C=N/Nc2nc3ccccc3[nH]2)nc2ccccc21	none (no result: TAG inh)
O=C(Nc1ccncc1)c1cc(S(=O)(=O)N2CCOCC2)ccc1Cl	hiPSC survival 26
Cc1ccc(-c2csc(C(O)c3ccc(F)c(F)c3)n2)cc1C (stereo unspecified)	none (no result: beta cell repl)
C#CCOCCOCCOCCNc1nc(N2CCN(C(=O)CCCCCCCCCCNC(=O)[C@H](CCCCN)n3cc(C[C@@H](C)CC)nn3)CC2)nc(N2CCN(C(=O)CCCCCCCCCCNC(=O)[C@H](CCCCN)n3cc(C[C@@H](C)CC)nn3)CC2)n1	TAG inh 88 (no result: beta cell repl)
Cc1noc(C)c1-c1ccc(C(=O)NCCC(F)(F)F)c2occc12	none (no result: beta cell repl)
COc1ccc(C2=Nn3c(nnc3-c3cccnc3)SC2)cc1	none (no result: beta cell repl, TAG inh)
O=C1c2ccccc2C(c2nnnn2-c2ccc3ccccc3c2)N1C1CC1 (stereo unspecified)	none (no result: beta cell repl, TAG inh)
O=C1NC[C@H](Cc2ccccc2)N(C[C@@H]2CCCN2C[C@H](Cc2ccc(O)cc2)N2C[C@H](Cc3ccccc3)N(CC3CCCCCC3)C(=O)C2=O)C1=O	none (no result: beta cell repl, TAG inh)
COc1ccc(NC(=O)CSc2c3c(nc4ccccc24)CCCC3)c(OC)c1	none (no result: TAG inh)
C[C@@H]1CN([C@@H](C)CO)C(=O)CCCn2nncc2CO[C@H]1CN(C)Cc1ccc2cccnc2c1	none (no result: beta cell repl)
CCN(CC)CC(C)(C)C(=O)/C=C/c1ccc(/C=C/C(=O)C(C)(C)CN(CC)CC)cc1	TAG inh 112 (no result: beta cell repl)
C#CCOCCOCCOCCNc1nc(N2CCN(C(=O)CCCCCCCCCCNC(=O)[C@H]([C@@H](C)CC)n3cc(CCCCCN)nn3)CC2)nc(N2CCN(C(=O)CCCCCCCCCCNC(=O)[C@@H]([C@H](C)O)n3cc(C)nn3)CC2)n1	none
CCN1CCN(c2nc(C)nc3c2sc(=S)n3C)CC1	none
Cc1cc2[nH]c3c(c[n+](C)c4ccccc34)c2cc1C	TAG inh 127
Cc1ccc(-c2cc(C(=O)N/N=C/c3c(C)nn(-c4ccccc4)c3C)[nH]n2)cc1	TAG inh 69 (no result: beta cell repl)
Cc1c(C(=O)OCC(=O)Nc2ccc(C(N)=O)cc2)cccc1[N+](=O)[O-]	hiPSC survival 22
CC(C)C[C@H]1CN=C(Nc2ccccc2)N1CC1CCC(C(C)(C)C)CC1 (stereo partly specified)	TAG inh 59
Cc1ccc(OCCN2CCN(c3nc(NCc4ccco4)c4ccccc4n3)CC2)cc1	hiPSC survival 24 (no result: TAG inh)
COc1cc2c(cc1OC)-c1cc(Nc3ccccc3C)nc(=O)n1CC2	none (no result: TAG inh)
CC1CN(Cc2ccco2)C(=S)NC1=O (stereo unspecified)	none (no result: beta cell repl)
O=C(O)/C=C/c1ccc([N+](=O)[O-])o1	none
Cc1ccc(NC(=O)N2CCCC2C(=O)Nc2ccc(-n3cnnn3)c(C)c2)cc1 (stereo unspecified)	none
CC1(C)Cc2c(C#N)c(NCC3CCCO3)nc(-c3ccco3)c2CO1 (stereo unspecified)	hiPSC survival 20
CC(=O)n1cc(N(C(=O)CCl)c2ccccc2)c2ccccc21	TAG inh 65
COc1cc(-c2nn3c(C4CCCCC4)nnc3s2)cc(OC)c1OC	none
C/C=C/c1cccc(-c2nc(C(=O)N3CCCCC3)cc3c2[C@@H](CCO)N(C(=O)NC(C)C)C3)c1	none (no result: beta cell repl, TAG inh)
COc1ccc(CNC[C@H]2O[C@@H](n3ccc(=O)[nH]c3=O)[C@H](O)[C@@H]2O)cc1	none (no result: beta cell repl, TAG inh)
COc1cccc(NS(=O)(=O)NC(=O)c2c(C)[nH]c3ccccc23)c1	none (no result: TAG inh)
CCOC(=O)[C@]12CCC=C1N(Cc1ccc3c(c1)OCO3)C(=O)[C@H](CC(=O)N1CCN(C(=O)c3ccco3)CC1)C2	none (no result: beta cell repl, TAG inh)
Cc1cccc2c(N=NC(=O)c3ccc(NS(=O)(=O)c4cccs4)cc3)c(O)[nH]c12	none
COc1cccc(/C=C/C(=O)NNC(=O)c2ccccc2)c1OC	none
COc1ccc(OC)c(CN2C(=O)c3ccccc3C2c2nnnn2Cc2ccccc2)c1 (stereo unspecified)	none (no result: beta cell repl, TAG inh)
O=C(Nc1ccc(N2CCOCC2)cc1)c1csc([C@@H]2C[C@H](O)[C@@H](CO)O2)n1	none (no result: beta cell repl)

Compound activity deposited in PubChem by Sanford-Burnham Center for Chemical Genomics.
